# Records with an inconclusive call do not appear. Where a call stands in place of a potency, no number is given. Activity calls are given as the source filed them. The call rests on the fitted dose curve; in most records, active means well fitted curve in the direction sought with a large enough effect; inconclusive means small, poorly fitted or top-dose-only effect, or another doubt; inactive means no such curve, though single readings can be large; an effect the other way counts as inactive or inconclusive.
# Columns and labels:
# [1] = molecular target: Thioredoxin reductase 1, cytoplasmic (Rattus norvegicus) (UniProt O89049); test: qHTS Assay for Substrates of Mammalian Selenoprotein Thioredoxin Reductase 1 (TrxR1) (AID 488772);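 further: series mostly up to about 57 µM; a drop in NADPH fluorescence below the no-compound background marks a TrxR1 substrate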
# Outline: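 In this dual-purpose format, potential substrates are identified from the first fluorescence read after selenite addition, not from the 8-minute delta. Rat enzyme is preincubated with NADPH and then with compound at ~22 deg C.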
# [2] = molecular target: Flap endonuclease 1 (Homo sapiens) (UniProt P39748); test: qHTS Validation Assay for the Inhibitors of Human Flap endonuclease 1 (FEN1) (AID 488816)
# Outline: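 Enzyme reagent 10 nM; cpds pinned; 15 min RT preinc.; substrate 50 nM final; reads t=0 and 15 min; no-enzyme buffer wells as neg. control; normalized data, 4-parameter Hill fit.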
# [3] = molecular target: Methanococcus maripaludis chaperonin (MmCpn) (UniProt Q6LX38); test: High-Throughput Screening for Modulators of Cytosolic Chaperonin Activity: MmCpn Primary Screen (AID 488978);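 further: 50 nM MmCpn enzyme hydrolysing 30 µM ATP at 37 °C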
# Outline: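 Steps: chaperonin 50 nM final; add compound, 5 min RT; start with ATP, 30 uM final; hold 10 min at 37C; add ADP Transcreener HTRF reagent, 5 min; read ex 320, em 590 and 665 nm.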
# [4] = molecular target: D(1A) dopamine receptor (Homo sapiens) (UniProt P21728); test: HTS Assay for Allosteric Agonists of the Human D1 Dopamine Receptor: Primary Screen for Agonists (AID 488981)
# Outline: (§1)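 Tetracycline-induced HEK293 Trex D1 cells with forced coupling to calcium, loaded with no-wash calcium dye; kinetic fluorescence read 180 s after compound addition for agonism, then a further 180 s after an EC20 dopamine challenge for potentiation.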
# [5] = molecular target: D(1A) dopamine receptor (Homo sapiens) (UniProt P21728); test: HTS Assay for Allosteric Agonists of the Human D1 Dopamine Receptor: Primary Screen for Potentiators (AID 488982)
# Outline: as §1
# [6] = molecular target: D(1A) dopamine receptor (Homo sapiens) (UniProt P21728); test: HTS Assay for Allosteric Agonists of the Human D1 Dopamine Receptor: Primary Screen for Antagonists (AID 488983);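 further: calcium flux response to an EC80 dopamine challenge measured with no-wash dye; nearly all actives have a fitted effect of over 65% in size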
# Source text: Dopamine receptors (DARs) are involved in the etiology and/or therapy of a number of neuropsychiatric and endocrine disorders. For instance, all receptor-based antiparkinsonian drugs work via stimulating the […] DAR subtype whereas all FDA-approved antipsychotic agents are antagonists of this receptor. […] There are three different types of allosteric modulators that we are seeking, two of which will stimulate or augment receptor signaling, allosteric agonists and potentiators, while the third, allosteric antagonists, will attenuate receptor signaling. The present primary screening assay measures compound agonism by tracking calcium flux in a […], inducible Hek293 Trex D1 cell line.
# Freshly passaged cells are plated in 1536 well black, clear bottom plates at a density of 4000 cells/well in 3 ul of complete media containing 1x tetracycline inducer. After an overnight incubation at […] in 5% CO2, cells are loaded with 2 ul of the no wash Calcium Assay Kit (ABD Bioquest) and incubated at room temperature for 30 to 90 minutes. […] The plate is measured for kinetically at 1 cycle/sec for 180 seconds and is considered to be the agonist portion of the assay (eg, compounds which activate a positive calcium response during this portion are flagged as potential agonists). Following the 180 second read, 1 ul of an EC80 of dopamine is delivered by an onboard pipette head. […]
# [7] = molecular target: Tyrosyl-DNA phosphodiesterase 1 (Homo sapiens) (UniProt Q9NUW8); test: Confirmation Assay for Inhibitors of Tyrosyl-DNA Phosphodiesterase (TDP1) (AID 489007); conditions: recombinant human TDP1 enzymatic activity, dose-response; further: potency means the concentration at half of the fitted maximal effect; nearly all actives have a fitted effect of over 40% in size
# Source text: Human tyrosyl-DNA phosphodiesterase I (Tdp1) is a rational anticancer target because this enzyme is involved in the repair of DNA lesions created by the trapping of human DNA topoisomerase I (Top1) following treatment by anticancer agents such as camptothecins. Recombinant Tdp1 was expressed and purified from E. coli in the laboratory (Anthony et al, Nucleic Acids Research, 2007, Vol. 35, 4474-4484). A Tdp1 DNA substrate bearing a 5' biotin and a 3' phospho-tyrosine was obtained by custom synthesis. This oligonucleotidic DNA substrate was subsequently coupled to a fluorescein isothiocyanate (FITC) group via the free amino group present on the phospho-tyrosine. Tdp1 was screened against the NCGC small molecule library using the AlphaScreen (AS) detection method in which a streptavidin donor AS bead is bound at the 5' end and an anti-FITC AS acceptor bead is bound at the 3' end of the DNA oligonucleotidic substrate. In the presence of Tdp1, the enzyme cleaves the tyrosine-FITC group, leaving a 3' end phosphate on the DNA substrate. This cleavage reaction results in a loss of signal in AS.
# This BioAssay is a confirmation of followup compounds from primary TDP1 screen (AID:485290)
# NIH Molecular Libraries Probe Production Network [MLPCN] […]
# 3 ul of Tdp1 enzyme is dispensed to 1536-well Kalypsys black solid bottom plates. […] The detection is then performed on a PerkinElmer Envision reader.
# D(1A) dopamine receptor (Homo sapiens), sequence (P21728 whole entry, looked up): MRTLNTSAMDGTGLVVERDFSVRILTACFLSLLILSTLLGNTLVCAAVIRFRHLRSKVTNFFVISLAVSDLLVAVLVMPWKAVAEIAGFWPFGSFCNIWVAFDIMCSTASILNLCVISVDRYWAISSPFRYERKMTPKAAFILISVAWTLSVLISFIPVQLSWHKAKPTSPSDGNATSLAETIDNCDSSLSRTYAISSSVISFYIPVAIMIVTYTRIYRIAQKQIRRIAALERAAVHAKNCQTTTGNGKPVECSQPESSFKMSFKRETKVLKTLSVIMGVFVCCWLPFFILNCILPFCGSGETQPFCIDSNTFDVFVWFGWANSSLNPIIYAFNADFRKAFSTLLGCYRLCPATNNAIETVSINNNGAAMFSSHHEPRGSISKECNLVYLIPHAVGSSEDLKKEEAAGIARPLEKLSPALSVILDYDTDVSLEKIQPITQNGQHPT
# Tyrosyl-DNA phosphodiesterase 1 (Homo sapiens), sequence (Q9NUW8 whole entry, looked up): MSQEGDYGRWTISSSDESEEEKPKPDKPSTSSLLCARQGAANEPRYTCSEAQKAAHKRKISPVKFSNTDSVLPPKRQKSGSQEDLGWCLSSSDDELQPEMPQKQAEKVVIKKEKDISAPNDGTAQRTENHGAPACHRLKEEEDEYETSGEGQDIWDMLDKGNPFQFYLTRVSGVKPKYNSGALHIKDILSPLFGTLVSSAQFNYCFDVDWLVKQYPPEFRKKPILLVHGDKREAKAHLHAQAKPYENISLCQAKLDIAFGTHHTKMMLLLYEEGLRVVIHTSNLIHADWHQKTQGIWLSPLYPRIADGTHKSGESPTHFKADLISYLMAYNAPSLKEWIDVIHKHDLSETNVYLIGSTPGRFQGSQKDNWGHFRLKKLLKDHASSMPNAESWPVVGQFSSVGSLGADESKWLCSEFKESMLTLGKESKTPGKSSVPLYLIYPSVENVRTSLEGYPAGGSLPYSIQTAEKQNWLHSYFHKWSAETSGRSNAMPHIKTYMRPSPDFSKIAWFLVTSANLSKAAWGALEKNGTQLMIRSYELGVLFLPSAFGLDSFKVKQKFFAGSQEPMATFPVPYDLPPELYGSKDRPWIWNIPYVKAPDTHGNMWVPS
# Thioredoxin reductase 1, cytoplasmic (Rattus norvegicus), sequence (O89049 whole entry, looked up): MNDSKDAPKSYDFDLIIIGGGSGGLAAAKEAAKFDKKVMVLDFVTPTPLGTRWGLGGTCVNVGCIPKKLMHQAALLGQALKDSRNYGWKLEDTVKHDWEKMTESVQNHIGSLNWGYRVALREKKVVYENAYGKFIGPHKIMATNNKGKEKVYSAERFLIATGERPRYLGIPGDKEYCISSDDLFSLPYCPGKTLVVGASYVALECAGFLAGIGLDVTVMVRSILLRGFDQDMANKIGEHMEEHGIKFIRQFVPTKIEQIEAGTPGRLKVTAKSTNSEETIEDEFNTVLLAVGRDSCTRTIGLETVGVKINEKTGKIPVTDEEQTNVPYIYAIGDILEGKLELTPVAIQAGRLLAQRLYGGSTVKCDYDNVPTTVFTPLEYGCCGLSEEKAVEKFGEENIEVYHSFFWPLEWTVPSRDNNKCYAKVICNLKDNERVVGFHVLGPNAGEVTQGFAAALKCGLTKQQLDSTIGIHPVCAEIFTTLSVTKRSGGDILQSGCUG
# Flap endonuclease 1 (Homo sapiens), sequence (P39748 whole entry, looked up): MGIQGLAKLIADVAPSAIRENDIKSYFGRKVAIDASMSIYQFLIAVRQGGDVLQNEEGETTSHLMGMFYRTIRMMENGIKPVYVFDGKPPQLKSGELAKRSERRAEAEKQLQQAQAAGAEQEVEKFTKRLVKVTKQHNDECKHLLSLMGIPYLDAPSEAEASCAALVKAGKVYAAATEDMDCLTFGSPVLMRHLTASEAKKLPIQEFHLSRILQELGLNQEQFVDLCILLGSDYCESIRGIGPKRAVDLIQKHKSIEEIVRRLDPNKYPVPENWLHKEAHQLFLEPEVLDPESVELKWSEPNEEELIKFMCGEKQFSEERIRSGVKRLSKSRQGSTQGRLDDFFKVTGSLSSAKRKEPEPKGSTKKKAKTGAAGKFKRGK
# Methanococcus maripaludis chaperonin (MmCpn), sequence (Q6LX38 1-543): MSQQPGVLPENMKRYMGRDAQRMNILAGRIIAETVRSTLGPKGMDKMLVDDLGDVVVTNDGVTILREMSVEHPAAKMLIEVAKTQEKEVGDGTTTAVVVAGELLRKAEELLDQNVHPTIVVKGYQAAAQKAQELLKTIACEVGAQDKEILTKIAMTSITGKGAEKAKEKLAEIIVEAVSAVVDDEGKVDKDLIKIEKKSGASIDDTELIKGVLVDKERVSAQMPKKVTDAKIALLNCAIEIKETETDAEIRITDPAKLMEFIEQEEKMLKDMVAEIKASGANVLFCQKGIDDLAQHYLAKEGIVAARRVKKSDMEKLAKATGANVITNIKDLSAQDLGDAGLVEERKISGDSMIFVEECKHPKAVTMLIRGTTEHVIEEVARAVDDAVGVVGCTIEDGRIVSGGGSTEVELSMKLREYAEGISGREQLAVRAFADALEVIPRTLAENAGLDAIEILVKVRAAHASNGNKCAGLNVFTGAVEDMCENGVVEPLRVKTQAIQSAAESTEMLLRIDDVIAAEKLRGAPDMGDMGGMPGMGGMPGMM
smiles,measurement,setting,value
Oc1ccc(/C=C/c2cc(O)cc(O)c2)cc1,outcome,[1],inactive
same,outcome,[2],inactive
same,outcome,[3],inactive
same,outcome,[4],inactive
same,outcome,[5],inactive
same,outcome,[6],inactive
C=Cc1ccc(S(=O)(=O)O)cc1,Potency,[7],12.6 µM (active)
Cn1nnnc1SCC1=C(C(=O)O)N2C(=O)[C@@H](NC(=O)[C@H](O)c3ccccc3)[C@H]2SC1,Potency,[7],3.98 µM (active)
